Rango complex inh: prevents formation of the Rango-importin beta complex | Q14974 | hit rate 0.031% among 340,000 | AID 540263 | Rango CFP/YFP FRET sensor + importin beta, 45 min | Potency, µM (top dose mostly 92.2 µM); calls by dose curve; note: nearly all actives have a fitted effect of over 15% in size
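FRET biosensor Rango (snurportin 1 IBB between N-terminal EYFP and C-terminal Cerulean), 50 nM in PBS/1 mM DTT/0.02% Tween-20/0.1% BSA, preincubated 5 min RT with compound; 0.125 microM importin beta added, 45 min RT, CFP/YFP FRET ratio read.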
KAT2A inh: GCN5L2 (KAT2A) acetyltransferase inhibition | Q92830 | GCN5L2 HAT assay, ThioGlo1 CoA-SH fluorescence | Potency, µM (highest dose often 58.9 µM), actives largely listed as inhibitors | hit rate 0.21% among 390,000 | AID 504327
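Compounds, pin-transferred from DMSO stocks, meet 20nM GCN5L2 for 15 min before the reaction begins with H3(1-25) peptide (75uM) and acetyl-CoA (70uM). Thiol-reactive ThioGlo1 reports CoA release over 20 min at room temperature.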
VDR inhibitor: blocks the human vitamin D receptor | P11473 | VDR-SRC2-3 peptide fluorescence polarization, 2 h | Potency, µM, most hits filed as inhibitors | hit rate 0.93% among 400,000
Target sequence (P11473 whole entry, looked up): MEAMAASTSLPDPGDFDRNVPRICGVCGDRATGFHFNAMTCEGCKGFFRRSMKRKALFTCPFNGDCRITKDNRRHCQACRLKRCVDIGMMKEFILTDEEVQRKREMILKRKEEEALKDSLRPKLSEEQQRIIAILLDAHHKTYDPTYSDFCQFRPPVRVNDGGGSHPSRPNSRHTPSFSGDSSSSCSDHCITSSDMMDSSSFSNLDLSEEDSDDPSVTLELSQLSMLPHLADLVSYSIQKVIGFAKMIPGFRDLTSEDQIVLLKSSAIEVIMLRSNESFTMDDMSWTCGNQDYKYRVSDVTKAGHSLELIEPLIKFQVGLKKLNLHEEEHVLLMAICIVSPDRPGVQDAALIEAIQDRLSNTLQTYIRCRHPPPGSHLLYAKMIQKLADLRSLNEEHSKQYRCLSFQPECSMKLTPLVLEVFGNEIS
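VDR–SRC2-3 interaction, FP format. Cmpds 23 nl via pintool, brief spin, 2 h ambient incubation.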
PLK1 PBD inh: PLK1 (human) polo-box domain binding inhibition; P53350; Plk1 PBD binding of FITC phosphopeptide, fluorescence polarization; Potency, µM, usual class: inhibitors; hit rate 2.8% among 360,000; note: series mostly up to about 57 µM; nearly all actives have a fitted effect of over 65% in size
Rango release inh: inhibition of RanGTP-driven Rango-importin beta dissociation; hit rate 0.071% among 340,000; Potency, µM (series often up to 46.1 µM); AID 540253; Biochemical FRET Rango-importin beta, RanGTP-induced dissociation; O95149+P62826; calls by dose curve; note: nearly all actives have a fitted effect of over 45% in size
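Quantitative HTS using a FRET biosensor: 0.1 uM Rango, 0.25 uM importin beta, 0.6 uM Ran, 2 mM GTP, 0.2 uM RCC1 final, PBS with DTT, Tween-20 and BSA. Post-read taken 45 min after Ran addition.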
PI5P4K alpha inh: inhibitors of human PI5P4K alpha | P48426 | PI5P4Kalpha enzyme, ADP-Glo luminescence, 60 min; active compounds read low | max response, % | hit rate 1.2% among 330,000; active = max response of -50% or lower; inconclusive = between -30% and -50%; inactive = -30% or higher; note: value at the top dose of about 77 µM
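Single end-point luminescence (ADP-Glo) quantified ADP from PI5P4Kalpha turnover; ATP 5 microM final, 1 h at RT, 0.1% CHAPS and 0.28 mM EGTA in HEPES pH 7.4.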
Numbers stand for hits; i = inactive; ? = inconclusive; nt = no result given. Only some compounds are listed: those with a hit (about 3.6% of all), similar ones and a draw of the others. Unless noted, calls come from the whole dose curve; as a rule, active = well fitted curve in the direction sought with a large enough effect; inconclusive = small, poorly fitted or top-dose-only effect, or another doubt; inactive = no such curve, though single readings can be large; an effect the other way counts as inactive or inconclusive.

SMILES	Rango complex inh	KAT2A inh	VDR inhibitor	PLK1 PBD inh	Rango release inh	PI5P4K alpha inh
CC1(CCc2ccccc2)NC(=O)N(CC(=O)Nc2ccccc2)C1=O (stereo not drawn)	i	i	i	i	i	i
CCCc1nc(C(C)(C)O)c(C(=O)OCc2oc(=O)oc2C)n1Cc1ccc(-c2ccccc2-c2nn[nH]n2)cc1	nt	i	i	nt	nt	nt
CN(Cc1ccco1)c1ccnc(-c2ccccc2C(F)(F)F)n1	nt	i	44.7µM	nt	nt	nt
Cc1ccc(S(=O)(=O)N2CCN(c3nc(-c4cccs4)cc4ccccc34)CC2)cc1	nt	nt	i	nt	nt	nt
Cc1cc(C)nc(/N=c2/ssnc2Cl)c1	i	i	28.2µM	1.06µM	i	i
CC(CCC(=O)O)C1CCC2C3CC[C@H]4CC(O)CC[C@@]4(C)C3C=C[C@]12C (stereo partly drawn)	nt	i	28µM	nt	nt	nt
O=C(COC(=O)c1cc(-c2ccc(Cl)s2)nc2ccccc12)NCc1ccco1	?	i	79.4µM	?	?	?
Cc1cc(N2C(=O)C(O)=C(C(=O)c3ccco3)C2c2ccc(O)cc2)no1 (stereo not drawn)	?	i	i	i	i	i
CC1CCc2onc(C(=O)N3CCN(c4ccc(Cl)cc4)CC3)c2C1 (stereo not drawn)	nt	i	i	nt	nt	nt
COc1ccc(/C=C2\SC(=S)N(NC(=O)c3ccncc3)C2=O)cc1OC	nt	i	nt	nt	nt	nt
O=C(Nc1ccccc1Cl)c1c(F)c(F)c(F)c(F)c1F	i	nt	i	i	i	i
Nc1cc(S(=O)(=O)c2ccc(N3CCCCC3)c(N)c2)ccc1N1CCCCC1	nt	nt	nt	i	nt	i
CC(C)[C@H](O)CC[C@@H](C)C1CC[C@H]2C3CC=C4C[C@@H](O)CC[C@]4(C)C3CC[C@]12C (stereo partly drawn)	nt	i	i	nt	nt	nt
COc1ccc2oc(=O)c(C(=O)NCCc3c(C)[nH]c4c(C)cccc34)cc2c1	nt	i	i	nt	nt	nt
CCOc1ccc(NC(=S)c2ccc3ccccc3n2)cc1	i	i	i	2.67µM	i	i
Cc1ccc(/C=N/NC(=O)c2nnn(-c3nonc3N)c2CNc2ccccc2)cc1	i	i	?	19µM	i	i
COc1cc(NC(=O)c2ccccn2)cc(OC)c1OC	i	i	?	6.7µM	i	?
C=CCN1C(c2ccccc2)=CS/C1=C(/C#N)c1nnc(N2CCOCC2)n1-c1ccccc1	i	i	i	21µM	i	i
O=C(NNC(=S)NC1CCCCC1)c1cccc(S(=O)(=O)Nc2ccccc2Cl)c1	i	i	i	29.9µM	i	i
Cc1ccc(CN2C(=O)CN(C3CCC(C)CC3)C(=O)C2c2ccc(F)cc2)cc1 (stereo not drawn)	nt	i	i	nt	nt	nt
CCOC(=O)C1CCCN(C(=O)Cn2sc3nc(C)cc(C)c3c2=O)C1 (stereo not drawn)	i	?	?	1.5µM	i	-81
COc1ccc(C2CC(=O)N3C(=C2C#N)SCC3(O)c2ccccc2)cc1 (stereo not drawn)	?	i	i	i	?	nt
CCOC(=O)c1c(C)oc2nc(C)nc(NCc3cccc(OC)c3)c12	nt	i	i	nt	nt	nt
CC(=O)Nc1ccc(S(=O)(=O)Nc2nnc(CC(C)(C)C)s2)cc1	i	i	?	26.7µM	i	i
CCOc1ccc(NC(=O)Cn2nc(CC)n3c(cc4sccc43)c2=O)cc1	nt	i	i	nt	nt	nt
SMILES	Rango complex inh	KAT2A inh	VDR inhibitor	PLK1 PBD inh	Rango release inh	PI5P4K alpha inh
C[C@@H]1CCCCO[C@@H](CN(C)C(=O)Nc2ccccc2)[C@@H](C)CN([C@H](C)CO)C(=O)c2cc(N(C)C)ccc2O1	nt	nt	nt	i	nt	i
CCCc1cc(C(=O)Nc2sc(C)c(C)c2C(=O)OCC)no1	i	i	?	21µM	i	i
CC(C)c1ccc(NC2CCCN(C(=O)c3cc(C(C)C)nc(N)n3)C2)cc1 (stereo not drawn)	i	i	i	27µM	i	i
S=C(c1ccc(N2CCOCC2)cc1)N1CCOCC1	i	i	?	27µM	i	nt
CN(C)Cc1c(C(=O)N/N=C/c2ccco2)nnn1-c1nonc1N	i	i	i	i	i	i
O=C(O)c1ccccc1C(=O)Nc1n[nH]c(=S)s1	i	17.8µM	?	26.7µM	i	nt
Cc1cc(N2C(=O)C(O)=C(C(=O)c3cc4ccccc4o3)C2c2cccs2)no1 (stereo not drawn)	?	i	i	?	?	i

Assay outcomes deposited in PubChem by National Center for Advancing Translational Sciences (NCATS).
